Screening results (PubChem BioAssay)
HCMV antiviral: blocks human cytomegalovirus replication; HFF cells, HCMV-luciferase reporter, 72 h; active compounds read low; activity change, negative = inhibition, % at 57.5 µM; 410,000 tested, 4.5% active; in the data active = activity change below about -60%; inconclusive = no clear call, values can overlap the other calls; inactive = above about -39%
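Steps: HFFs plated, 16 h 37C; compounds added; HCMV-luciferase added to MOI 1 PFU/cell; 72 h 37C; OneGlo reagent, 5 min room temperature; luminescence read, normalized to controls.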
HCV inh: blocks hepatitis C virus. 340,000 tested, 3.4% active. Huh7.5.1 HCVcc-Cre infection, luciferase reporter, 44 h. Potency, µM (series often up to 41.8 µM), inactives show at the highest dose activity change, negative = inhibition, usual class: inhibitors; active = well fitted inhibition curve with a large enough effect; inconclusive = small, poorly fitted or top-dose-only effect, or another doubt; inactive = no such curve, though single readings can be large or run the other way; note: potency is the fitted concentration of half-maximal effect
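Reporter virus HCVcc-Cre (~0.5 moi) infects cells exposed to compound; seeding density 1,000 cells/well with 4 h settling beforehand. Luminescence, 15 sec read, taken 44 h post-infection following a 15 min RT substrate incubation.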
Marburg entry inh: Marburg virus entry inhibition. Marburg virus pseudotyped entry inhibition, cell reporter. Potency, µM (titrated, usually from 37.8 µM), inactives show at the highest dose activity change, negative = inhibition, hits mostly inhibitors. 300,000 tested, 1.8% active. AID 540276; calls by dose curve; tested in HEK293 cells; note: potency is the fitted concentration of half-maximal effect
LASV entry inh: inhibitors of Lassa virus binding or cell entry; 300,000 tested, 1.2% active; Potency, µM (doses to about 37.9 µM), without a hit: at the highest dose activity change, negative = inhibition, hits mostly inhibitors; Lassa virus pseudotype entry inhibition, cell reporter; calls by dose curve; tested in HEK293 cells; note: potency is the fitted concentration of half-maximal effect; nearly all actives have a fitted effect of over 50% in size
FMDV inh: foot and mouth disease virus antiviral activity. FMDV antiviral cell-based qHTS. Potency, µM (titrated, usually from 57.9 µM), for inactives: at the top dose activity change, negative = inhibition, hits mostly inhibitors. 410,000 tested, 1.2% active; calls by dose curve; tested in HEK293T cells; note: read-out not given here; potency is the fitted concentration of half-maximal effect; nearly all actives have a fitted effect of over 45% in size
* marks the source's active call; other numbers are inactive results; ? = inconclusive; . = no result shown; ! = not active in a repeat; [ ] = dose if it differs, or a comment. Sampled rows, rich in hits. Any-hit rate of the full collection: about 7.9%. % is set by controls: 0 for no effect and ±100 for the full control effect.

SMILES	HCMV antiviral	HCV inh	Marburg entry inh	LASV entry inh	FMDV inh
COc1cc(OC)cc(C(=O)NCCN2C(=O)S/C(=C\c3cccs3)C2=O)c1	-6.7	8.91µM*	.	.	?
COc1ccc(-c2cncnc2-c2ccc(OC)cc2O)cc1	-63.8*	-26.0%	.	.	?
O=C(c1n[nH]c(=O)c2ccccc12)N1CCN(c2ccc(F)cc2)CC1	-102.1*	-2.4%	-3.7%	-14.1%	?
Cc1cc(Nc2ccccc2)c2c([N+](=O)[O-])cc(C)c(C)c2n1	-81.0*	?	?	-12.2%	-17.6%
COCc1cccc(-c2csc(C(NC(C)=O)c3cccc(OC)c3)n2)c1 (stereo not given)	9.2	.	.	.	1.5%
CCCCN1C(C(=O)c2ccccc2)=C(OC(=O)CC)c2ccccc2S1(=O)=O	-107.3*	.	7.94µM*	?	0.0%
COC(=O)C1=C(C)N(Cc2ccco2)C(=O)NC1c1ccco1 (stereo not given)	.	.	0.3%[14.2 µM]	.	.
COc1ccc(/C=N/NC(=O)c2ccc(NC(C)=O)cc2)cc1COc1ccc(F)cc1F	-24.5	-16.4%	.	.	?
Cc1ccc(CS/C(Nc2ccccc2C)=C(\C#N)C(=O)NCc2ccco2)c(C)c1	-21.7	-5.3%	?	3.66µM*	-27.2%
CN(C)CC1CCC/C(=C/c2ccc(Cl)cc2)C1=O (stereo not given)	0.5	?	-3.1%	?	39.8µM*
Cc1ccc(S(=O)(=O)Cc2ccc(C(=O)N3CCCC3)o2)cc1	-35.2	-8.6%	.	.	-3.1%
CCC1CCCCN1S(=O)(=O)c1ccc(NC(=O)c2cccnc2)cc1 (stereo not given)	-11.9	.	-28.7%	?	11.2%
N#Cc1ccc(-c2ccc(OCC(=O)NCC(=O)Nc3ccc(F)c(F)c3F)cc2)cc1	-60.0*	4.2%	?	1.7%	0.0%
COc1ccc(-c2cccc(NC(=O)c3ccco3)c2)nn1	-34.0	-1.7%[8.37 µM]	10.2%	?	-5.9%
CCc1cccc(N=c2c([N+](=O)[O-])nn(-c3ccc4c(c3)OCCO4)n2O)c1	-67.0*	10µM*	?	?	?
Cn1ccc(NC(=O)CCl)n1	-99.0*	?	?	?	?
COc1cccc2nc3c(C(=O)NCCN(C)C)cccc3cc12	-101.5*	?	7.08µM*	?	0.2%
COC(=O)C1(C(=O)OC)c2ccccc2N(S(=O)(=O)c2ccc(C)cc2)C1CC(C)=O (stereo not given)	-24.3	.	.	.	-10.6%
COC(=O)C1=Nc2ccccc2/C1=C\c1c(O)n(-c2ccc(Br)cc2)c(=O)[nH]c1=O	27.6	?	-17.8%	-1.3%	20µM*
CCCCCCSc1cccc(-c2nc3ccccn3c2NCc2ccccc2)c1	-65.3*!	-22.1%	.	.	25.1µM*
CCN(CC)c1ccc(/C=N/NC(=O)Cc2cccs2)c(O)c1	-99.9*	?	16.4µM*	3.16µM*	22.1%
O=C(NNC(=S)NC(=O)c1cccc([N+](=O)[O-])c1)c1ccc(Br)cc1	-32.1	?	15.8%[46.1 µM]	?	-25.9%
Nc1nc(-c2ccc(-c3ccccc3)cc2)cs1	-1.3	10µM*	?	-27.0%[46.1 µM]	9.2%
COc1ccc(/C=C/C(=O)Oc2cccc(/C=N/NC(=O)Cc3ccc(Br)cc3)c2)cc1	-33.2	-12.6%	.	.	41.8%
CCc1ccc(-n2c(=O)c3c4c(sc3n(Cc3ccccc3C#N)c2=O)CCCC4)cc1	7.6	.	-6.5%[46.1 µM]	-5.2%[46.1 µM]	-18.6%
SMILES	HCMV antiviral	HCV inh	Marburg entry inh	LASV entry inh	FMDV inh
COc1ccc(C(=O)N2CCOC2CNC(=O)C(=O)NCc2ccccc2)cc1 (stereo not given)	-7.4	.	.	.	-19.4%
Cc1cccc2c1NC(=O)/C2=C\C(=O)c1cccs1	-10.5	29.7%	?	?	?
O=C(Nc1ccc(S(=O)(=O)N2CCOCC2)cc1)C1CC(=O)N(c2ccc(F)cc2)C1 (stereo not given)	-17.6	-2.7%	?	13.8%	16.4%
COc1ccccc1C1c2ccc3ccccc3c2Oc2ncn(CCCO)c(=N)c21 (stereo not given)	.	?	?	?	-17.0%
COc1ccc(/C=N/Nc2cc(C)nc(NS(=O)(=O)c3ccc(C)cc3)n2)cc1	-62.2*	2.1%	-16.4%[46.1 µM]	-20.0%[46.1 µM]	27.4%
COc1ccc(C)cc1N(C(=O)c1ccccc1)c1nc2ccccc2s1	-23.6	15.8µM*	?	0.1%	-24.0%
CC(C)(C)CC(C)(C)NC(=O)C(=O)c1cccnc1	12.0	.	.	.	.
CC1(C)OC(=O)N(CCc2ccccc2)C1(C)O (stereo not given)	-17.9	-2.4%	-14.0%	-6.1%	-15.2%
CC(=O)c1nnn(-c2cccc(C#N)c2)c1C	24.3	0.6%	6.0%	-5.9%	-2.7%
O=C(O)[C@@H]1C[C@H](CP(=O)(O)O)CCN1	.	.	.	.	-22.2%
COc1cccc(C(=O)N/N=C(/c2ccccc2)c2ccccn2)c1	-101.8*	?	?	?	?
Cc1cccn2c(=O)cc(COc3cccc(NC(=O)COc4ccc(F)cc4)c3)nc12	-90.4*	.	.	-12.4%[46.1 µM]	?
COc1ccc(-n2ccc(-c3sc(NCc4cc(OC)c5c(c4)OCO5)nc3C)n2)cc1	.	.	.	.	-24.4%
Cc1ccc(NC(=O)CSc2ccccc2)cc1S(=O)(=O)N1CCCCC1	?	12.6µM*	?	?	?
CCOc1ccc2nc(N/C(N)=N/C(=S)Nc3ccc(OC)cc3)nc(C)c2c1	-8.1	?	.	.	-7.5%
CC(C)N(CCCNC(=O)C1CCN(C(=O)c2cc3sccc3n2C)CC1)Cc1ccccc1	.	?	.	.	-4.6%
COc1ccc(/C=C2\SC(=O)N(CCNC(=O)Cc3coc4cc(OC)ccc34)C2=O)cc1	-102.5*	?	12.9%	-19.0%	0.0%
Cc1cccc(N2CCN(Cc3nc(-c4cccc(Cl)c4)oc3C)CC2)n1	0.0	?	7.08µM*	-21.3%	-0.8%
Cc1ccc(Cn2ccsc2=NC(=O)CCl)cc1	-99.0*	0.562µM*	.	.	?
CCCS(=O)(=O)NCCc1csc2nc(-c3ccc(C)cc3)nn12	69.4	.	.	5.8%[46.1 µM]	-17.6%
CC(C)(C)c1cc(CCC(=O)NCc2ccncc2)cc(C(C)(C)C)c1O	.	?	-1.6%	4.2%	9.4%
CC(C)(C)OC(=O)N(Cc1ccccc1)Cc1ccc(OCc2cccc(NC(=O)C3CC3)c2)cc1	?	?	.	.	14.1µM*
CCOc1ccc2oc(C(=O)NC3CCN(Cc4ccccc4)CC3)c(C)c2c1	?	?	?	11.2µM*	?
COc1ccc(CC(=O)Nc2ccccc2C(=O)N2CCCC2)cc1	1.8	10.2%	-9.6%	-6.6%	-19.6%
CC(C)Nc1ncnc2c1ncn2[C@H]1CN(Cc2ccc3c(c2)OCO3)C[C@@H](CO)O1	-24.6	.	.	.	-16.4%
C=CCNC(=O)/C(C#N)=C/c1ccc(OS(=O)(=O)c2ccc(C)cc2)c(OC)c1	-98.6*	12.6%	?	12.6µM*	20µM*
COc1ccc(CCNCc2ccc(OCc3ccccc3)cc2)cc1	-89.5*	-8.7%	?	?	11.8%
COc1cc(NC(=O)c2cc([N+](=O)[O-])ccc2NC(=O)CNCc2ccccn2)cc(OC)c1	28.9	-13.6%	-17.7%[46.1 µM]	11.2µM*	?
O=C(COn1nnc2ccc(S(=O)(=O)N3CCOCC3)cc21)NCCc1ccccc1	-15.5	-2.7%	-1.7%	12.5%	-9.4%
